Rows were chosen to be rich in hits. Some 3.1% of all compounds tested hit in one or more screens of this group.
Mcl1-Noxa inh = Mcl-1/Noxa interaction inhibition; Q07820; TR-FRET Mcl-1/Noxa peptide binding, 2 h; inhibition, % at 21.7 µM; 220,000 tested, 1.5% active;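 active = compounds that cut the protein-peptide binding signal by more than 50% relative to plate controls in a single-dose test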;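 note: His-tagged Mcl-1 with rhodamine Noxa BH3 peptide and terbium anti-His antibody; 0% = Mcl-1 plus Noxa peptide wells and 100% = peptide-only wells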
Bim-Mcl-1 = inhibitors of Bim-Mcl-1 interaction, human; Q07820; Bead-based flow cytometry, Bim peptide-Mcl-1 binding; inhibition, % at 10 µM; 190,000 tested, 0.1% active; in the data active = inhibition above about 40%;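 note: 0% = no compound tracer wells and 100% = peptide blocker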
Mcl1 Bid PPI = disrupts binding of human Mcl-1 to Bid peptide | Q07820 | TR-FRET Mcl-1/Bid-Dy647 peptide binding, 1536-well | 220,000 tested, 0.97% active | inhibition, % at 21.7 µM;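 active = compounds that cut the binding signal by more than half at the single screening dose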;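 note: His-tagged Mcl-1 with europium anti-His antibody binding Bid BH3 peptide; 0% = Mcl-1 plus peptide wells and 100% = peptide-only wells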
14-3-3 Bad inh = disrupts binding of bovine 14-3-3 zeta to phospho-Bad peptide; inhibition, % at 21.7 µM; P63103; AID 781; TR-FRET 14-3-3zeta/Dy647-pBad peptide displacement, 1 h; 220,000 tested, 0.71% active;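 active = inhibition above about 70%, limit read from the data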;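 note: 0% = full 14-3-3 plus peptide FRET controls and 100% = background without 14-3-3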
Target sequence (P63103 whole entry, looked up): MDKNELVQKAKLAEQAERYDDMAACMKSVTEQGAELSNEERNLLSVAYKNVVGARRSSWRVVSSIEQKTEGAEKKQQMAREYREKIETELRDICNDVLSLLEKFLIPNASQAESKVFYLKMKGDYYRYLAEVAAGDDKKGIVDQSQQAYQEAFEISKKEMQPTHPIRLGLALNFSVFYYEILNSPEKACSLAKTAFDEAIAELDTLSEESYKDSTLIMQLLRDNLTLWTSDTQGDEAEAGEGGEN
NCF1 inh = inhibitors of human p47phox binding. p47phox/p22phox peptide binding, fluorescence polarization, 2 h. inhibition, % at 24.7 µM. 220,000 tested, 0.53% active;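 active = inhibition above about 30%, limit read from the data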;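 note: 0% = p47phox with labelled peptide and 100% = labelled peptide alone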
Target sequence (P14598 whole entry, looked up): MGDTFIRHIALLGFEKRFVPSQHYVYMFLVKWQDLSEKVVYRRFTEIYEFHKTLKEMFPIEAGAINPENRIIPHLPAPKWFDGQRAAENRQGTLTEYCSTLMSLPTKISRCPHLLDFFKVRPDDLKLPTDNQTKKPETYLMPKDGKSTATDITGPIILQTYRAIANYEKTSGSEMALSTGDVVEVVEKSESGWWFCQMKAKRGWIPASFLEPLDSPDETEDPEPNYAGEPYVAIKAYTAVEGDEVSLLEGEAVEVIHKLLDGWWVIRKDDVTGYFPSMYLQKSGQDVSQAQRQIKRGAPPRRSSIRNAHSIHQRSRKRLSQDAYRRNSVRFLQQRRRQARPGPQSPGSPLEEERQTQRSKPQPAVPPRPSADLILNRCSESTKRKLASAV
Active calls of the source: *; ! = not confirmed by another sample; [ ] = dose if it differs, or a comment.

`O=C(O)CCN1C(=O)S/C(=C\c2cccnc2)C1=O` gave Mcl1-Noxa inh 13, Mcl1 Bid PPI 91*, 14-3-3 Bad inh 0 and NCF1 inh 1.
`COc1ccc(Cl)cc1NC(=O)C(OC)c1ccccc1` (stereo not drawn) gave Mcl1-Noxa inh 29, Bim-Mcl-1 -2, Mcl1 Bid PPI 27, 14-3-3 Bad inh 87* and NCF1 inh 3.
Screening CCc1nn2c(=O)cc(COc3ccc(/C=C4\C(=N)N5N=C(CC(C)C)SC5=NC4=O)cc3)nc2s1 returned Mcl1-Noxa inh 27, Mcl1 Bid PPI -55, 14-3-3 Bad inh 6 and NCF1 inh -23.
COc1cc(-c2nc(-c3ccc(NC(=O)c4ccc(Br)o4)cc3)no2)cc(OC)c1OC was read as Mcl1-Noxa inh 1, Bim-Mcl-1 0, Mcl1 Bid PPI 68*, 14-3-3 Bad inh 70 and NCF1 inh -9.
Screening CCOC(=O)C1CCCCN1Cc1ccccc1C(F)(F)F (stereo not drawn) returned Mcl1-Noxa inh 31, Bim-Mcl-1 18, Mcl1 Bid PPI 40, 14-3-3 Bad inh 80* and NCF1 inh 4.
CCc1nnc(NC(=O)CCC(=O)NCc2ccc(OC)cc2)s1 was read as Mcl1-Noxa inh -4, Mcl1 Bid PPI -6, 14-3-3 Bad inh -1 and NCF1 inh -6.
C=C(C)C(=O)Nc1cccc(C2=NOC3(C2)C[C@@H](C(N)=O)N(C(=O)/C=C/C=C/C)C3)c1 (stereo partly drawn) was read as Mcl1-Noxa inh 97*, Mcl1 Bid PPI -55, 14-3-3 Bad inh 38 and NCF1 inh 2.
`Oc1ccc(/C=N/Nc2ccnc3cc(Cl)ccc23)cc1O` gave Mcl1-Noxa inh 95*, Mcl1 Bid PPI -44, 14-3-3 Bad inh 45 and NCF1 inh -37.
CC(=O)C(C(C)=O)c1c(Cl)c(O)c(O)c2c(C(=O)c3ccccc3)coc12 was read as Mcl1-Noxa inh 56*, Bim-Mcl-1 0, Mcl1 Bid PPI 1, 14-3-3 Bad inh 12 and NCF1 inh -1.
For O=C(Nc1nnc(-c2ccccc2F)s1)c1cccnc1 the results were Mcl1-Noxa inh 6, Bim-Mcl-1 -3, Mcl1 Bid PPI 2, 14-3-3 Bad inh -10 and NCF1 inh 73*.
Screening O=C(NCCc1ccccc1)N1CCCC(CNS(=O)(=O)Cc2ccccc2)C1 (stereo not drawn) returned Mcl1-Noxa inh 54*, Bim-Mcl-1 0, Mcl1 Bid PPI 10, 14-3-3 Bad inh -6 and NCF1 inh 10.
`CCn1c(-c2cc(Cl)ccc2OC)n[nH]c1=S` gave Mcl1-Noxa inh 59*, Bim-Mcl-1 -4, Mcl1 Bid PPI 42, 14-3-3 Bad inh 3 and NCF1 inh -2.
`O=C(O)c1ccc(NC(CSCc2ccccc2F)C(=O)O)c([N+](=O)[O-])c1` (stereo not drawn) gave Mcl1-Noxa inh 25, Bim-Mcl-1 -6, Mcl1 Bid PPI 20, 14-3-3 Bad inh 18 and NCF1 inh 3.
Cc1ccc(OCC(=O)NC(=S)Nc2cccc(NC(=O)c3ccccc3)c2)cc1 was read as Mcl1-Noxa inh 13, Bim-Mcl-1 -2, Mcl1 Bid PPI -21, 14-3-3 Bad inh -5 and NCF1 inh -9.
Screening COc1ccc(-c2cc3ccccc3oc2=O)cc1NC(=O)c1ccc([N+](=O)[O-])o1 returned Mcl1-Noxa inh 27, Bim-Mcl-1 3, Mcl1 Bid PPI 65*, 14-3-3 Bad inh 80*[fluorescence artefact?] and NCF1 inh 40*.
`Cc1ccccc1Nc1nc(N)nc(COC(=O)C(NC(=O)c2ccco2)C(C)C)n1` (stereo not drawn) gave Mcl1-Noxa inh -12, Bim-Mcl-1 0, Mcl1 Bid PPI -17, 14-3-3 Bad inh -6 and NCF1 inh -9.
Cc1ccc(CNC(=O)CCS(=O)(=O)c2cccc3nonc23)cc1 was read as Mcl1-Noxa inh 4, Bim-Mcl-1 -1, Mcl1 Bid PPI 93*, 14-3-3 Bad inh -5 and NCF1 inh -11.
For CCNc1ccc(S(=O)(=O)N(C)C)cc1NCC(=O)Nc1ccc(F)c(Cl)c1 the results were Mcl1-Noxa inh 15, Bim-Mcl-1 0, Mcl1 Bid PPI -65, 14-3-3 Bad inh -20 and NCF1 inh -5.
`CCOC(=O)N1CCC(NC(=O)C(NC(=O)C2CCC(C)CC2)C(C)CC)CC1` (stereo not drawn) gave Mcl1-Noxa inh 1, Bim-Mcl-1 1, Mcl1 Bid PPI -34, 14-3-3 Bad inh 14 and NCF1 inh -11.
Screening CCO[C@@H]1OC(C(=O)N2CCOCC2)=C[C@H](c2ccccc2)[C@H]1CCCO returned Mcl1-Noxa inh 9, Bim-Mcl-1 -1, Mcl1 Bid PPI 2, 14-3-3 Bad inh -8 and NCF1 inh 7.
c1coc(-c2nc3ccccc3nc2-c2ccco2)c1 was read as Mcl1-Noxa inh 85*, Bim-Mcl-1 9, Mcl1 Bid PPI -39 and NCF1 inh 1.
Screening O=S(=O)(Cc1cc(Cl)nc(-c2ccccc2)n1)c1ccccc1 returned Mcl1-Noxa inh -6, Bim-Mcl-1 -12, Mcl1 Bid PPI 2, 14-3-3 Bad inh -1 and NCF1 inh -16.
`CCc1ccccc1NC(=S)N(CCc1ccncc1)C(C)C` gave Mcl1-Noxa inh -1, Bim-Mcl-1 -1, Mcl1 Bid PPI -28, 14-3-3 Bad inh -6 and NCF1 inh -4.
Screening COc1ccc(CCN(C)C(=S)NC(=O)c2ccc(F)cc2Cl)cc1OC returned Mcl1-Noxa inh 27, Bim-Mcl-1 -1, Mcl1 Bid PPI -28, 14-3-3 Bad inh -4 and NCF1 inh -9.
C/C=N\NC(=O)COc1cc(C)ccc1C was read as Mcl1-Noxa inh 7, Bim-Mcl-1 0, Mcl1 Bid PPI -14, 14-3-3 Bad inh -11 and NCF1 inh 2.
Screening CCOc1ccc2nc(NC(=O)c3cccc(-c4cc5ccccc5oc4=O)c3)sc2c1 returned Mcl1-Noxa inh 76*, Bim-Mcl-1 -6, Mcl1 Bid PPI 84*, 14-3-3 Bad inh 52 and NCF1 inh 57*.
For O=C(Nc1ccc([N+](=O)[O-])cc1)Nc1ccc(N2CCOCC2)c2nonc12 the results were Mcl1-Noxa inh 94*, Bim-Mcl-1 -1, Mcl1 Bid PPI 48, 14-3-3 Bad inh 18 and NCF1 inh -19.
`CN(C)/C=N/c1c(C#N)cnn1-c1ccccc1` gave Mcl1-Noxa inh -1, Bim-Mcl-1 0, Mcl1 Bid PPI -13, 14-3-3 Bad inh -11 and NCF1 inh -9.
COc1ccc(N2C(=O)C3CCCN3C2=O)cc1 (stereo not drawn) was read as Mcl1-Noxa inh 102*, Bim-Mcl-1 -2, Mcl1 Bid PPI -6, 14-3-3 Bad inh -6 and NCF1 inh -7.
For Cn1c(-c2cc3c(C(F)(F)F)nn(C)c3s2)n[nH]c1=S the results were Mcl1-Noxa inh 6, Bim-Mcl-1 -4, Mcl1 Bid PPI 10, 14-3-3 Bad inh -20 and NCF1 inh -12.
Screening COC/C=C/C1=CC2=CC(=O)C(C)(OC(=O)c3cnc4ccccc4n3)C(=O)C2=CN1CCCCO (stereo not drawn) returned Mcl1-Noxa inh 28, Mcl1 Bid PPI -34, 14-3-3 Bad inh -7 and NCF1 inh 7.
CC(C)(C)NC(=O)COc1ccc(CNn2nnnc2N)cc1 was read as Mcl1-Noxa inh -2, Bim-Mcl-1 3, Mcl1 Bid PPI -25, 14-3-3 Bad inh -2 and NCF1 inh 56*.
For O=C(CCCOc1ccc(Cl)cc1Cl)Nc1cccnc1 the results were Mcl1-Noxa inh 11, Bim-Mcl-1 -2, Mcl1 Bid PPI 28, 14-3-3 Bad inh 78* and NCF1 inh -6.
